According to PubChem BioAssay (NCATS):
Results filed as inconclusive are left out. Active and inactive are the calls of the source. Calls come from the whole dose curve; as a rule, active = well fitted inhibition curve with a large enough effect; inconclusive = small, poorly fitted or top-dose-only effect; inactive = flat fitted curve, though single readings scatter.

Legend:
[1] = test system: CRL-7250; assay: Cytotoxic Profiling of Annotated Libraries Using Quantitative High-Throughput Screening (AID 1296008); conditions: Five cell lines viability, CellTiter-Glo ATP luminescence, 48-72 h; max response: stronger effect = lower value; note: potency is the fitted concentration of half-maximal effect; for max response: % is set by controls: 0 for no effect and ±100 for the full control effect
Summary of the method: (§1)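 Cells exposed to compounds for 48 or 72 hr at 37 degrees Celsius. Viability read as ATP-coupled luminescence with CellTiter-Glo after 10 min at room temperature.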

[2] = test system: HaCat; assay: as above; conditions: Five cell lines viability, CellTiter-Glo ATP luminescence, 48-72 h; max response: stronger effect = lower value
Summary of the method: as §1

[3] = test system: KB-3-1; assay: as above; conditions: Five cell lines viability, CellTiter-Glo ATP luminescence, 48-72 h; max response: stronger effect = lower value
Summary of the method: as §1

[4] = test system: GB4; assay: qHTS profiling for inhibitors of Plasmodium falciparum proliferation (AID 504749);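 note: 0% = DMSO vehicle and full inhibition = artemisinin control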; conditions: P. falciparum in erythrocytes, SYBR Green DNA, 72 h; series mostly up to 28.7 µM
Summary of the method: (§2)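 P. falciparum-infected erythrocytes (0.3% parasitemia, 2.5% hematocrit) incubated with compound 72 h at 37 C, 5% CO2. Parasite DNA detected by SYBR Green after lysis, overnight at room temperature; normalised to 0.29 uM artemisinin and DMSO.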

[5] = test system: HB3; assay: as above; conditions: P. falciparum in erythrocytes, SYBR Green DNA, 72 h; series mostly up to 28.7 µM
Summary of the method: as §2

[6] = test system: ICS; assay: as above; conditions: P. falciparum in erythrocytes, SYBR Green DNA, 72 h; series mostly up to 28.7 µM
Summary of the method: as §2

[7] = test system: JCK; assay: as above; conditions: P. falciparum in erythrocytes, SYBR Green DNA, 72 h; series mostly up to 28.7 µM
Summary of the method: as §2

[8] = test system: N140; assay: as above; conditions: P. falciparum in erythrocytes, SYBR Green DNA, 72 h; series mostly up to 28.7 µM
Summary of the method: as §2

[9] = test system: P93_24; assay: as above; conditions: P. falciparum in erythrocytes, SYBR Green DNA, 72 h; series mostly up to 28.7 µM
Summary of the method: as §2

[10] = test system: P94_40; assay: as above; conditions: P. falciparum in erythrocytes, SYBR Green DNA, 72 h; series mostly up to 28.7 µM
Summary of the method: as §2

[11] = test system: PAD; assay: as above; conditions: P. falciparum in erythrocytes, SYBR Green DNA, 72 h; series mostly up to 28.7 µM
Summary of the method: as §2

[12] = test system: PC15; assay: as above; conditions: P. falciparum in erythrocytes, SYBR Green DNA, 72 h; series mostly up to 28.7 µM
Summary of the method: as §2

[13] = test system: PC26; assay: as above; conditions: P. falciparum in erythrocytes, SYBR Green DNA, 72 h; series mostly up to 28.7 µM
Summary of the method: as §2

[14] = test system: PC49; assay: as above; conditions: P. falciparum in erythrocytes, SYBR Green DNA, 72 h; series mostly up to 28.7 µM
Summary of the method: as §2

[15] = test system: SC27B; assay: as above; conditions: P. falciparum in erythrocytes, SYBR Green DNA, 72 h; series mostly up to 28.7 µM
Summary of the method: as §2

[16] = test system: TAB109; assay: as above; conditions: P. falciparum in erythrocytes, SYBR Green DNA, 72 h; series mostly up to 28.7 µM
Summary of the method: as §2

[17] = test system: TAB113; assay: as above; conditions: P. falciparum in erythrocytes, SYBR Green DNA, 72 h; series mostly up to 28.7 µM
Summary of the method: as §2

[18] = test system: TAB165; assay: as above; conditions: P. falciparum in erythrocytes, SYBR Green DNA, 72 h; series mostly up to 28.7 µM
Summary of the method: as §2

[19] = test system: W2; assay: as above; conditions: P. falciparum in erythrocytes, SYBR Green DNA, 72 h; series mostly up to 28.7 µM
Summary of the method: as §2

[20] = test system: HEK293; assay: Cytotoxic Profiling of Annotated Libraries Using Quantitative High-Throughput Screening (AID 1296008); conditions: Five cell lines viability, CellTiter-Glo ATP luminescence, 48-72 h; max response: stronger effect = lower value; note: potency is the fitted concentration of half-maximal effect; for max response: % is set by controls: 0 for no effect and ±100 for the full control effect
Summary of the method: as §1
Note: nearly all actives have a fitted effect of over 60% in size.

O=C1NC(=O)C(=Cc2ccc(-c3ccc(F)cc3)o2)S1
inactive: max response [1] -0.559% | max response [2] -17.4% | max response [3] -5.29%

CN(C)CCC=C1c2ccccc2COc2ccc(CC(=O)O)cc21
inactive: outcome [1] | outcome [2] | outcome [3]

CC=CCC=CCCC(=O)[C@H]1O[C@@H]1C(N)=O
inactive: outcome [1] | outcome [2]

O=C1NC(=O)C(=Cc2cccc(C(F)(F)F)c2)S1
inactive: outcome [1] | max response [2] -6.56%

O=C(O)c1c(Cl)c(Cl)c(Cl)c(Cl)c1-c1c2cc(I)c(=O)c(I)c-2oc2c(I)c(O)c(I)cc12
inactive: Potency [4] | Potency [5] | Potency [6] | outcome [7] | Potency [8] | outcome [9] | Potency [10] | outcome [11] | outcome [12] | Potency [13] | outcome [14] | Potency [15] | outcome [16] | Potency [17] | Potency [18] | Potency [19] | max response [1] -20.2% | max response [20] -16.1% | outcome [2]

CC(=O)c1ccc(S(=O)(=O)NC(=O)NC2CCCCC2)cc1
inactive: Potency [4] | Potency [5] | Potency [6] | outcome [7] | Potency [8] | outcome [9] | Potency [10] | outcome [11] | outcome [12] | Potency [13] | outcome [14] | Potency [15] | Potency [17] | Potency [18] | Potency [19] | max response [1] -4.5% | outcome [20] | outcome [2] | max response [3] -6.14%

NC(=O)[C@@H](CCC(F)(F)F)N(Cc1ccc(-c2ncon2)cc1F)S(=O)(=O)c1ccc(Cl)cc1
inactive: max response [1] -21.3% | max response [2] -0.733% | max response [3] -20.8%

CC[C@H]1OC(=O)[C@H](C)[C@@H](O[C@H]2C[C@@](C)(OC)[C@@H](O)[C@H](C)O2)[C@H](C)[C@@H](O[C@@H]2O[C@H](C)C[C@H](N(C)C)[C@@H]2O)[C@](C)(O)C[C@@H](C)CN(C)[C@H](C)[C@@H](O)[C@]1(C)O
inactive: outcome [1] | outcome [2] | outcome [3]

C[C@@H]1CCN(C(=O)CC#N)C[C@H]1N(C)c1ncnc2[nH]ccc12
active: Potency [2] 8.33 µM
inactive: max response [1] -14.7% | max response [3] -5.04%

CCN(CC)CCOC(=O)c1ccc(N)cc1
inactive: Potency [4] | Potency [5] | Potency [6] | outcome [7] | Potency [8] | outcome [9] | Potency [10] | outcome [11] | outcome [12] | Potency [13] | outcome [14] | Potency [15] | outcome [16] | Potency [17] | Potency [18] | Potency [19] | max response [1] -12% | outcome [20] | outcome [2] | max response [3] 14%
